Compound activity deposited in PubChem BioAssay by Broad Institute.
Glyco luc inh: blocks N-linked glycosylation in D54 reporter cells; D54 ERlucT glycosylation luciferase reporter, 24 h; percent of 100 nM tunicamycin response; reporter increase, % at 12.5 µM; hit rate 0.23% among 360,000; AID 588692;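 active = mean luciferase reporter signal, scaled so untreated is 0 and the glycosylation-blocking control 100, at or above a set limit in every replicate; inconclusive = mean reaches the limit but not every replicate does; inactive = mean below the limit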;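 also: luciferase carries N-glycosylation sites so blocking glycosylation raises the light; 0% = median of neutral control wells and 100% = median of 100 nM tunicamycin wells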
NSD2 HMT inh: inhibitors of human histone methyltransferase NSD2; NSD2 peptide methylation, AlphaScreen, 120 min; inhibition, % at 12.5 µM; hit rate 0.54% among 310,000; AID 743445; in the data active = inhibition above about 50%
LMP1 NFkB inh: Epstein-Barr LMP1 NF-kappaB reporter inhibition | LMP1-induced NF-kappaB luciferase reporter cells, luminescence | hit rate 0.69% among 350,000 | inhibition, % at 12.5 µM; in the data active = inhibition above about 41%; inconclusive = no clear call, values can overlap the other calls;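 also: 0% = neutral control wells and 100% = reference inhibitor control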
PAX8 inh HTS: lowers PAX8-driven luciferase in RMG-I cells; RMG-I TPO-luciferase reporter, SteadyGlo, 24 h; inhibition, % at 12.6 µM; hit rate 1.2% among 360,000;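 active = mean replicate inhibition at least 60% with every replicate also reaching 60%; inconclusive = only one of the two criteria is met; inactive = mean below 60% and not all replicates reaching 60%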;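 also: luciferase light reporting Pax8 driven TPO promoter activity; plate controls were median of neutral control wells for no effect and mitoxantrone controls for full effect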
Shn3 3UTR inh: Schnurri-3 reporter inhibition in Clone20 osteoblasts. Clone20 osteoblast Shn3 3'UTR firefly luciferase, 24 h. inhibition, % at 12.5 µM. hit rate 0.52% among 360,000. AID 588674;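 active = mean inhibition of at least 75% with every replicate also reaching 75%; inconclusive = mean inhibition at least 75% but some replicate below; inactive = mean inhibition below 75%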;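 also: 0% = median of neutral control wells and 100% = pilot-screen positive control compound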
HIV Env fusion: blocks HIV Env-driven cell-cell fusion | hit rate 1.1% among 360,000 | inhibition, % at 12.3 µM | HeLa-JRFL Env/CEM21 cell fusion, luciferase;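 active = mean replicate inhibition score of at least 50 and every replicate individually at or above 50; inconclusive = only one of the two criteria met; inactive = mean below 50 and not all replicates reaching 50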;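 also: 0% = plate neutral controls and 100% = maraviroc near 300 nM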
AlphaScreen art: interferes with AlphaScreen signal, flagging NSD2 false positives. AlphaScreen artifact counterscreen, preloaded methylated H4 peptide. hit rate 9.4% among 1,500. AC35, µM (top dose mostly 10 µM), without a hit: at the top dose activity change, negative = signal loss. AID 1053174. shares compounds with NSD2 HMT inh; call rule not given here
* hit, by the source's call; [ ] = another dose, or the depositor's remark. An excerpt weighted towards active compounds, which were near 2.8% of everything screened.

`Cn1c(=O)c2c(nc(NCCc3ccccc3)n2Cc2ccc(F)cc2)n(C)c1=O` gave Glyco luc inh -7, LMP1 NFkB inh 0, PAX8 inh HTS 42, Shn3 3UTR inh 56 and HIV Env fusion 25.
Screening O=C1CCCC(O)=C1N=Nc1ccc(C(=O)O)cc1 returned Glyco luc inh -1, NSD2 HMT inh 96*, LMP1 NFkB inh -1, PAX8 inh HTS 15, Shn3 3UTR inh -7, HIV Env fusion -5 and AlphaScreen art 0%.
C[C@H](CO)N1C[C@H](C)[C@@H](CN(C)S(=O)(=O)c2ccccc2)Oc2cc(-c3cccc(F)c3)ccc2S1(=O)=O was read as HIV Env fusion 18[16.7 µM].
O=C(c1ccccn1)N1C[C@H]2[C@@H](c3ccccc31)[C@@H](CO)N2C(=O)C1CC1 was read as PAX8 inh HTS -8.
`CN1c2cccc3cccc(c23)N(C)C1(C)C` gave Glyco luc inh -7, NSD2 HMT inh 95*, LMP1 NFkB inh 19, PAX8 inh HTS 3, Shn3 3UTR inh 8, HIV Env fusion -22 and AlphaScreen art -5%.
For Cc1noc(C)c1NC(=O)Nc1ccc2c(c1)CC(=O)N([C@H](C)CO)C[C@@H](C)[C@@H](CN(C)C(=O)NC1CCCCC1)O2 the results were PAX8 inh HTS -15 and HIV Env fusion -29[16.7 µM].
`CCCCn1c(NS(=O)(=O)c2ccc(C)cc2)c(S(=O)(=O)c2ccccc2)c2nc3ccccc3nc21` gave Glyco luc inh 5, NSD2 HMT inh 127*, LMP1 NFkB inh 1, PAX8 inh HTS -15, Shn3 3UTR inh -22, HIV Env fusion 12 and AlphaScreen art -1%.
`Fc1ccc(CNc2nc(-c3cccnc3)nc3ccccc23)cc1` gave Glyco luc inh 0, NSD2 HMT inh 118*, LMP1 NFkB inh 0, PAX8 inh HTS 19, Shn3 3UTR inh 0, HIV Env fusion 6 and AlphaScreen art 1%.
COc1ccc(C)cc1Nc1n[n+](-c2ccccc2)c(-c2cc(OC)c(OC)cc2Br)s1 was read as Glyco luc inh 1, LMP1 NFkB inh 5, PAX8 inh HTS 15, Shn3 3UTR inh 10 and HIV Env fusion -10.
Screening O=C(O)CN1C(=O)/C(=C\c2cccc(OCc3ccc(F)cc3)c2)SC1=S returned Glyco luc inh 0, NSD2 HMT inh 54*, LMP1 NFkB inh 27, PAX8 inh HTS -11, Shn3 3UTR inh 8, HIV Env fusion -5 and AlphaScreen art -12%.
Screening CCn1c(N)nc2c1c(=O)n(C)c(=O)n2C returned Glyco luc inh 3, LMP1 NFkB inh 5, PAX8 inh HTS 13, Shn3 3UTR inh 17 and HIV Env fusion 13.
Screening CCO/C=C/C(=O)N(C)CCC#N returned Glyco luc inh -2, NSD2 HMT inh 125*, LMP1 NFkB inh -3, Shn3 3UTR inh 9 and AlphaScreen art -7%.
`Cn1c(-c2cc3c(C(F)(F)F)nn(C)c3s2)n[nH]c1=S` gave Glyco luc inh 0, NSD2 HMT inh 1, LMP1 NFkB inh 2 and Shn3 3UTR inh -6.
For O=C(Nc1ccccn1)c1onc2c1CCCC2 the results were Glyco luc inh -22, NSD2 HMT inh 23, LMP1 NFkB inh 41* and Shn3 3UTR inh 39.
Screening C=CC[n+]1c(-c2ccc(Cl)cc2Cl)csc1Nc1c(C)n(C)n(-c2ccccc2)c1=O returned Glyco luc inh -5, NSD2 HMT inh 51*, LMP1 NFkB inh 6, PAX8 inh HTS 27, Shn3 3UTR inh 76, HIV Env fusion 36 and AlphaScreen art -14%.
For Cc1ccc(C(=O)N/N=C\c2cccnc2)s1 the results were Glyco luc inh 2, NSD2 HMT inh -3, LMP1 NFkB inh -8, PAX8 inh HTS -24, Shn3 3UTR inh -27 and HIV Env fusion -21.
Screening Cc1noc(C)c1NC(=O)N(C)C[C@H]1OCCCC[C@@H](C)Oc2ccc(NS(=O)(=O)c3ccc(Cl)cc3)cc2C(=O)N([C@H](C)CO)C[C@@H]1C returned PAX8 inh HTS -5 and HIV Env fusion 11[16.7 µM].
Screening CCN1C(=O)c2ccccc2S(=O)(=O)c2ccc(C(=O)NC(C)C)cc21 returned Glyco luc inh -1, NSD2 HMT inh 52*, LMP1 NFkB inh -3, PAX8 inh HTS 10, Shn3 3UTR inh 11, HIV Env fusion -13 and AlphaScreen art -5%.
